DAX1 inh-1: DAX1 (NR0B1) inhibitors, primary screen, cell-based, HEK293, Gal4-DAX1, luciferase luminescence; Nuclear receptor subfamily 0 group B member 1 (Homo sapiens), P51843; HEK293 Gal4-DAX1 luciferase reporter; inhibition, % at 6.75 µM; actives 0.99% (n = 340,000);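 active = inhibition above the mean over all tested compounds plus 3 SD, cut at about 4.2% in these data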;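 also: inhibition shows as a rise in luminescence from relieved DAX1 repression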
Target sequence (P51843 207-470 limits assumed): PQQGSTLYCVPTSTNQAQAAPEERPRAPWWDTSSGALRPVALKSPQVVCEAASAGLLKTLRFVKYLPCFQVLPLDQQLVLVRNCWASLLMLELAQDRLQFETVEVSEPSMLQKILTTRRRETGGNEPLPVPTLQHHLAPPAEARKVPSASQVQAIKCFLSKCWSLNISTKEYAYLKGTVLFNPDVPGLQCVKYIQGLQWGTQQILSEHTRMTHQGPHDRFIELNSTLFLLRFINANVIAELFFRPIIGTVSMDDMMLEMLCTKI
hcDAF-12 act: H. contortus DAF-12 nuclear receptor activators, primary screen, cell-based, luminescence, HEK293, lit1-tk-luc reporter; HEK293 hcDAF-12 lit1-tk-luc reporter; 0% DMSO, 100% Δ7-dafachronic acid; activation, % at 6.8 µM; actives 1.4% (n = 370,000);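 active = activation above the mean of all tested compounds plus 3 SD, cut at about 5.5% in these data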
ssDAF12 agonist: S. stercoralis DAF-12 nuclear receptor activators, primary screen, cell-based, luminescence, HEK293, GRIP1 co-expression, lit1-tk-luc; Nuclear hormone receptor DAF-12 (Strongyloides stercoralis); HEK293 ssDAF-12/GRIP1 lit1-tk-luc reporter; % of 3 µM dafachronic acid response; activation, % at 6.8 µM; actives 1% (n = 370,000); AID 652126, 2013;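 active = activation above the mean over all tested compounds plus 3 SD, cut at about 0.9% in these data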
hgDAF12 agonist: H. glycines DAF-12 receptor agonists, primary screen, cell-based, luminescence, HEK293, GAL4 fusion, UAS-luciferase; activation, % at 6.8 µM; HEK293 GAL4-hgDAF12 UAS-luciferase reporter, agonist luminescence; normalized to butyrate control; Nuclear hormone receptor DAF-12 (Heterodera glycines), GAL4 fusion; actives 1.8% (n = 370,000); AID 687014, 2013;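 active = activation above a cutoff set at the mean of all screened compounds plus 3 SD, cut at about 10% in these data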
DAX1 inh-2: DAX1 (NR0B1) inhibitors on StAR promoter, primary screen, cell-based, luminescence, SF-1 (NR5A1), full-length DAX-1; AID 652010, 2013; HEK293T StAR-luciferase reporter, SF-1/DAX-1 repression relief; actives 1.1% (n = 370,000); inhibition, % at 6.8 µM;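 active = inhibition above the mean over all tested compounds plus 3 SD, cut at about 3.6% in these data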;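 also: higher inhibition means more luminescence from relief of DAX-1 repression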
Of the large screens only hits and unclear results are named; the others gave an inactive call. Rows were chosen to be rich in hits. Some 4.1% of all compounds tested hit in one or more screens of this group.

O=C(NCCc1c[nH]c2ccccc12)OCc1cn(-c2cccc(Cl)c2)nn1	none (no result: DAX1 inh-1)
Cc1onc(-c2ccccc2)c1CNC(=O)C1COc2ccccc2O1 (stereo not drawn)	DAX1 inh-1 4.6
CCc1ccc(NC(=O)C(=O)NCC2CCCO2)cc1 (stereo not drawn)	DAX1 inh-1 4.6, DAX1 inh-2 4.3
COc1ccc(-c2oc(=O)c3cc(OC)c(OC)cc3c2-c2ccc3c(c2)OCO3)cc1	none
O=C(O)C1CC=CCC1C(=O)Nc1ccccc1C(=O)N1CCN(c2ccc(Cl)cc2)CC1 (stereo not drawn)	none (no result: DAX1 inh-1)
Cc1nc2cc(-c3cccc(F)c3)nn2c(N2CCN(C(=O)c3ccco3)CC2)c1C	hcDAF-12 act 5.8
COc1ccc(C(=O)Nc2nncs2)cc1S(=O)(=O)N1CC(c2ccccc2)CC1=O (stereo not drawn)	DAX1 inh-1 8.0
Cc1ccc(S(=O)(=O)/N=C(/NC(=S)Nc2cccc(C)c2)c2ccccc2)cc1	none
COC(=O)c1ccccc1NC(=O)c1sc(Cl)nc1C	none
CC(C)c1ccc(CNc2ccc([N+](=O)[O-])cn2)cc1	hgDAF12 agonist 12, DAX1 inh-2 3.9
C(/C=C/c1ccccn1)=C\c1ccccc1	DAX1 inh-1 5.0
COc1cc(NC(=O)c2ccccc2)c(OC)cc1Cl	hcDAF-12 act 5.8
O=C(/C=C/c1ccco1)NCc1ccc2c(c1)OCO2	none
O=C1NC2(CCCCC2)C(=O)N1c1ccccc1	DAX1 inh-1 5.8
O=C(Nc1ccccc1[N+](=O)[O-])C1COc2ccccc2O1 (stereo not drawn)	DAX1 inh-1 8.7
Cc1ccccc1CN1CCCCC(NC(=O)c2cccc(F)c2)C1=O (stereo not drawn)	none (no result: DAX1 inh-1)
C/C(=N\Nc1nc(C(C)(C)C)cs1)c1ccc(O)cc1	hcDAF-12 act 5.8
COc1ccc2nc(N3C(=O)/C(=C/c4ccccc4)NC3=S)sc2c1	none
Cc1cccc(Nc2nc(-c3ccncc3)cs2)c1	hgDAF12 agonist 11
CC(C)CC1NC(=O)c2cccnc2-n2c1nc1ccccc1c2=O (stereo not drawn)	none
O=C(CCCN1C(=O)/C(=C\c2cccs2)SC1=S)Nc1ccc(C(=O)O)cc1	none
CCNC(=S)Nc1cccc(NC(=O)c2ccccc2O)c1	none
Clc1cc(Cl)c2nc(N3CCOCC3)sc2c1	DAX1 inh-1 4.8
COc1ccccc1CNC(=O)CSc1ccsc1[N+](=O)[O-]	hgDAF12 agonist 11
CC(C)S(=O)(=O)c1csc(C(=O)Nc2ccc(F)cc2)c1N	ssDAF12 agonist 1.3
Nc1nnc(/C=C/c2ccccc2Cl)s1	hgDAF12 agonist 12
Cc1ccc(C(=O)N/C(=C/c2ccc(N(C)C)cc2)C(=O)NCC2CCCO2)cc1 (stereo not drawn)	none
Fc1ccc(NC(=S)Nc2cccc3ccccc23)cc1F	none
CCOC(=O)Cc1csc(NC(=O)/C=C/c2ccc(OC)cc2)n1	hgDAF12 agonist 12
O=C1C=C(c2ccc(F)cc2OCc2ccccc2)C[C@@H](c2ccc(Cl)cc2)C1	none
COC(=O)c1ccc2nc(C3CCCCC3)c(Cc3ccccc3)n2c1	hcDAF-12 act 5.9 (no result: DAX1 inh-1)
C=C(C1=CCN(S(=O)(=O)C(C)(C)C)[C@H]1CCO)c1ccccc1	DAX1 inh-1 5.8
O=C(Cc1ccc(F)cc1)Nc1nccs1	none
COc1ccc(OCc2cc(C(=O)N(C)CC3CCCCO3)no2)c(Cl)c1 (stereo not drawn)	none
Cc1cc(N)n2ncc(-c3ccc(F)cc3)c2n1	none
O=C(NCCc1ccccc1)c1cccc2c(-c3cccnc3)coc12	none (no result: DAX1 inh-1)
CC(C)(N[C@@H](Cc1ccccc1)C(=O)NCCCc1ccccc1)C(=O)NCc1ccccc1	none (no result: DAX1 inh-1, DAX1 inh-2)
CCn1cc(/C=C/C(=O)c2ccc(O)cc2)c(C)n1	DAX1 inh-1 13, hgDAF12 agonist 15
CC(C)Oc1cccc(C(=O)NC(=S)Nc2cccnc2)c1	none
Cn1c(SCC(=O)NCc2ccccc2)ncc(C(=O)Nc2ccccc2)c1=O	ssDAF12 agonist 1.0
CCOC(=O)c1c(C)[nH]c(C2=NNC(=Nc3ccccc3OC)SC2)c1C	hcDAF-12 act 6.0
Cc1nc(SCc2ccccc2)nc2c1CCC2	hgDAF12 agonist 11
CCc1ccc(NC(=O)c2ccccc2NC(=O)C2CCCO2)cc1 (stereo not drawn)	hgDAF12 agonist 13
CC(=O)NCCCNc1ccc([N+](=O)[O-])cc1	hcDAF-12 act 6.1
Nc1cccc2c1C(=O)c1ccc(Cl)cc1C2=O	DAX1 inh-2 3.7
COc1ccc(CC(=O)N/N=C/C=C/c2ccc3c(c2)OCO3)cc1OC	none (no result: DAX1 inh-1)
CSc1nnc(N2C(=O)C(O)=C(C(=O)c3ccc(C)o3)C2c2ccc(C)cc2)s1 (stereo not drawn)	hgDAF12 agonist 11
COC(=O)[C@]12C[C@H](CC(=O)N3CCC(c4ccccc4)CC3)C(=O)N(Cc3ccco3)C1=C[C@H](C(C)C)O[C@@H]2C1CC1	none (no result: DAX1 inh-1)
Cc1ccc(S(=O)(=O)N2CCC(C(=O)Nc3cccnc3)CC2)cc1	DAX1 inh-1 5.4
COc1ccc(N=Cc2nc(-c3ccccc3)oc2OC(=O)c2ccccc2)cc1	hgDAF12 agonist 12, DAX1 inh-2 3.7
COC(=O)C1=C(C)N(Cc2ccc(Cl)cc2)C(=S)NC1c1cccc(Br)c1 (stereo not drawn)	none (no result: DAX1 inh-1)
Cc1cc(Br)ccc1OCc1nnc(-c2ccccc2)o1	none (no result: DAX1 inh-1)
CC(=NNc1nc2ccccc2o1)c1ncccn1	none
Cn1c(COc2ccccc2)nnc1SCC(=O)Nc1ccc(OCc2ccccc2)cc1	none (no result: DAX1 inh-1)
CNc1cccc(-c2ccccc2C(C)=O)n1	none (no result: DAX1 inh-1)
CC(C)(C)OC(=O)N/N=C\C=C\c1ccc2c(c1)OCO2	hgDAF12 agonist 12.6
Clc1ccc(OCc2cnc(Cl)s2)cc1	none
Cc1cccc(Nc2nnc(SCC(=O)Nc3ccccc3[N+](=O)[O-])s2)c1	DAX1 inh-1 4.4
Nn1c(SCC(=O)Nc2nccs2)nnc1-c1cc(-c2ccccc2)n[nH]1	hgDAF12 agonist 11.2 (no result: DAX1 inh-1)
CCCCc1nc2cc(C(=O)N3CCCCC3C(=O)OC)ccc2o1 (stereo not drawn)	hgDAF12 agonist 12.2, DAX1 inh-2 4.2
COc1cc(/C=N/NC(=O)CN2CCCCC2)ccc1OCc1ccc(Br)cc1	hgDAF12 agonist 12

Bioassay records from PubChem.
